# According to article PMC7862700, “An all-to-all approach to the identification of sequence-specific readers for epigenetic DNA modifications on cytosine”:
# Legend:
# Assay in all cases: DAPPL (digital affinity profiling via proximity ligation, sequencing); 10 mM Tris-HCl pH 7.5, 50 mM NaCl, 1 mM DTT, 4% glycerol, room temperature, 30 min; GST-TFs on glutathione beads, 16-mer random dsDNA library, 0.1% formaldehyde crosslink after washing; high values mean tight binding
# FLI1 = molecular target: T1, FLI1 (Homo sapiens, UniProt Q01543 1-452); settings: protein: recombinant; tags: N-terminal GST; dsDNA, one strand shown
# T1 sequence: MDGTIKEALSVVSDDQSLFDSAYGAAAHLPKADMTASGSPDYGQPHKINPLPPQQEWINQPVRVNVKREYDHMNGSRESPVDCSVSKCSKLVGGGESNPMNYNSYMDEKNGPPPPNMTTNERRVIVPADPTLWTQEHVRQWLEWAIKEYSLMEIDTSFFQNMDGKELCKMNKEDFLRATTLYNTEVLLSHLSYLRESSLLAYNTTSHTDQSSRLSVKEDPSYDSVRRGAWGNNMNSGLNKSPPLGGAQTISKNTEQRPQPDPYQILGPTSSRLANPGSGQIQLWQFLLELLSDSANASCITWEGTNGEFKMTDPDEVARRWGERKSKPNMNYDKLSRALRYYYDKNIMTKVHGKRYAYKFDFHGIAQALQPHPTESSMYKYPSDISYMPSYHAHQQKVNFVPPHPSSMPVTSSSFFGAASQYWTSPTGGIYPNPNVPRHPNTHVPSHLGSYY
# In short: (§1)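 The binding signal reported is, for every hexamer, its read frequency for a factor over its read frequency for the tag-only sample. Reads came from pools of yeast-expressed, GST-fused human transcription factors on glutathione beads, barcoded with DNA and mixed with that sample, which were incubated with 200 nmole of a random double-stranded 16-mer DNA library in Tris/NaCl/DTT/glycerol buffer at room temperature for 30 min. After washing, the pools were crosslinked with 0.1% formaldehyde, proximity-ligated with BsaI/T4 ligase for 1 h at 37 °C, PCR-amplified and sequenced on an Illumina NextSeq500.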
# ELK1 = molecular target: T2, ELK1 (Homo sapiens, UniProt P19419 1-428); settings: protein: recombinant; tags: N-terminal GST; dsDNA, one strand shown
# T2 sequence: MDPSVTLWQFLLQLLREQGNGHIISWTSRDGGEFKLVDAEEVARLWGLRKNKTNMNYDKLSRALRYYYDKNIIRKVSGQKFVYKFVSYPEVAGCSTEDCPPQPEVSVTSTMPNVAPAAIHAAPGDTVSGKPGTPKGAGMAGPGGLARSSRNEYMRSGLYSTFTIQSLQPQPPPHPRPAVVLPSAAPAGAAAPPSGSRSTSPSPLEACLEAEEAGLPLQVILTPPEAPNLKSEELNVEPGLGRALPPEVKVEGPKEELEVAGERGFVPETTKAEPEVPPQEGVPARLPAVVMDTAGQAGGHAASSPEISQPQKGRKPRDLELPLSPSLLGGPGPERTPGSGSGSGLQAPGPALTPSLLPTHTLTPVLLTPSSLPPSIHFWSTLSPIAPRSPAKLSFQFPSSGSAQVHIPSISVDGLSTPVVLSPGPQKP
# In short: as §1
# GABPA = molecular target: T3, GABPA (Homo sapiens, UniProt Q06546 1-454); settings: protein: recombinant; tags: N-terminal GST; dsDNA, one strand shown
# T3 sequence: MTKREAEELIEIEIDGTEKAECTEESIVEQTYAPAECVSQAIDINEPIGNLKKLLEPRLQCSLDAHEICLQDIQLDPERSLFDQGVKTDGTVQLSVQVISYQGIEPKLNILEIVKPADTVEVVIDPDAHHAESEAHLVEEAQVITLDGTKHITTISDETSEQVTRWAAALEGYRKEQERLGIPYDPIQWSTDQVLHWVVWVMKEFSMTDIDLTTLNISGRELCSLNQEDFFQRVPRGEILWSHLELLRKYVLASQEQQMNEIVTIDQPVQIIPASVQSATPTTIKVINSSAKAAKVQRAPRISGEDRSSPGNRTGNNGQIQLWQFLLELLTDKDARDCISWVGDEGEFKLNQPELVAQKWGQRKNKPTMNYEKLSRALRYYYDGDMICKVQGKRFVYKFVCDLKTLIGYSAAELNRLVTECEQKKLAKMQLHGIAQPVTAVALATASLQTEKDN
# In short: as §1
# ERG = molecular target: T4, ERG (Homo sapiens, UniProt P11308 1-479); settings: protein: recombinant; tags: N-terminal GST; dsDNA, one strand shown
# T4 sequence: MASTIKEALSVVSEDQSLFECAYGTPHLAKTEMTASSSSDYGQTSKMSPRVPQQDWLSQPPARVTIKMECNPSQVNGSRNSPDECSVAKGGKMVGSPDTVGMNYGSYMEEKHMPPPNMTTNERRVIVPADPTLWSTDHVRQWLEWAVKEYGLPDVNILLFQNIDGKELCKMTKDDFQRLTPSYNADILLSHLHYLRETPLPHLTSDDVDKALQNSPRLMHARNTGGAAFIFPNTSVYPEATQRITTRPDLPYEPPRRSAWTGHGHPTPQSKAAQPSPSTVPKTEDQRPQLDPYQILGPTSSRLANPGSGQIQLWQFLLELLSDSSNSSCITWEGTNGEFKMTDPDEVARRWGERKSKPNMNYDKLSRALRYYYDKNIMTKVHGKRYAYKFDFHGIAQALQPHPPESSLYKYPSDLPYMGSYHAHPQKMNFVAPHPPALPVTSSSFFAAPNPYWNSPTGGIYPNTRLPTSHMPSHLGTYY
# In short: as §1
# ELF1 = ELF1 (Homo sapiens, UniProt P32519 1-619); settings: protein: recombinant; tags: N-terminal GST; dsDNA, one strand shown
# In short: as §1
# EHF = molecular target: T5, EHF (Homo sapiens, UniProt Q9NZC4 1-300); settings: protein: recombinant; tags: N-terminal GST; dsDNA, one strand shown
# T5 sequence: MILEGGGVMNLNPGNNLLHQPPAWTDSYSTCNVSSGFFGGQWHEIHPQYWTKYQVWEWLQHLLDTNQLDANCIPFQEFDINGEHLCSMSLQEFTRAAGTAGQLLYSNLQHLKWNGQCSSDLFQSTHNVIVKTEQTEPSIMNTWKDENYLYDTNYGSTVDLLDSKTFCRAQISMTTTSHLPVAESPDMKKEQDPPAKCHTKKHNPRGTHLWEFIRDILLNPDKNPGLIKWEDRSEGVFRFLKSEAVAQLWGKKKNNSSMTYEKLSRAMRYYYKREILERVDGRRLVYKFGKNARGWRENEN
# In short: as §1
# SPI1 = SPI1 (Homo sapiens, UniProt P17947 1-270); settings: protein: recombinant; tags: N-terminal GST; dsDNA, one strand shown
# In short: as §1
# SPIB = SPIB (Homo sapiens, UniProt Q01892 1-262); settings: protein: recombinant; tags: N-terminal GST; dsDNA, one strand shown
# In short: as §1
# ELK3 = molecular target: T6, ELK3 (Homo sapiens, UniProt P41970 1-407); settings: protein: recombinant; tags: N-terminal GST; dsDNA, one strand shown
# T6 sequence: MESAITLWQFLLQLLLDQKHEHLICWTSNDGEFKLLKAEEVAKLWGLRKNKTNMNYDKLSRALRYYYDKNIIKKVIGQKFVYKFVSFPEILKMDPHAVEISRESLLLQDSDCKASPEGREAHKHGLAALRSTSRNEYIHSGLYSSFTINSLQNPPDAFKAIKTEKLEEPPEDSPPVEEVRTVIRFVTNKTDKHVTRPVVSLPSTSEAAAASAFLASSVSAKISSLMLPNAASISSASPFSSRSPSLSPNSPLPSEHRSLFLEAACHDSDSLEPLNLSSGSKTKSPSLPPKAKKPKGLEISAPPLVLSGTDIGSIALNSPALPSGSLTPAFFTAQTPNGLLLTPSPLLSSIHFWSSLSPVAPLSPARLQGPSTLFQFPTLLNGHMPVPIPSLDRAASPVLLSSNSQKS
# In short: as §1
# FEV = molecular target: T7, FEV (Homo sapiens, UniProt Q99581 1-238); settings: protein: recombinant; tags: N-terminal GST; dsDNA, one strand shown
# T7 sequence: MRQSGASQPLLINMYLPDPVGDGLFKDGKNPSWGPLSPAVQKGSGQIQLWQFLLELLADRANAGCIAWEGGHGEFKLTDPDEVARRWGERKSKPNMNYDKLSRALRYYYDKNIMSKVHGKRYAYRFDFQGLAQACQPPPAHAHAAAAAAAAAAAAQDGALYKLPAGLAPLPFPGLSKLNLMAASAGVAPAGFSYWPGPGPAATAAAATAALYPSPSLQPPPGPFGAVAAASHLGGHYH
# In short: as §1
# ETV5 = ETV5 (Homo sapiens, UniProt P41161 1-510); settings: protein: recombinant; tags: N-terminal GST; dsDNA, one strand shown
# In short: as §1
# HSF1 = HSF1 (Homo sapiens, UniProt Q00613 1-529); settings: protein: recombinant; tags: N-terminal GST; chain copies: 3; dsDNA, one strand shown
# In short: as §1
# SPIC = molecular target: T8, SPIC (Homo sapiens, UniProt Q8N5J4 1-248); settings: protein: recombinant; tags: N-terminal GST; dsDNA, one strand shown
# T8 sequence: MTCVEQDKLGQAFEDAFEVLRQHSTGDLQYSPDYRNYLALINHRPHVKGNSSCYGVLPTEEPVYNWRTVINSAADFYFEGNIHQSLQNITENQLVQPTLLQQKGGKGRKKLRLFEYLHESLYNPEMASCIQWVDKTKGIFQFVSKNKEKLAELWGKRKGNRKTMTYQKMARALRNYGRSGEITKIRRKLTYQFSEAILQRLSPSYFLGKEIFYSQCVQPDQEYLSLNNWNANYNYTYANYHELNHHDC
# In short: as §1
# ELF4 = ELF4 (Homo sapiens, UniProt Q99607 1-663); settings: protein: recombinant; tags: N-terminal GST; dsDNA, one strand shown
# In short: as §1
# ELK4 = molecular target: T9, ELK4 (Homo sapiens, UniProt P28324-2 1-405); settings: protein: recombinant; tags: N-terminal GST; dsDNA, one strand shown
# T9 sequence: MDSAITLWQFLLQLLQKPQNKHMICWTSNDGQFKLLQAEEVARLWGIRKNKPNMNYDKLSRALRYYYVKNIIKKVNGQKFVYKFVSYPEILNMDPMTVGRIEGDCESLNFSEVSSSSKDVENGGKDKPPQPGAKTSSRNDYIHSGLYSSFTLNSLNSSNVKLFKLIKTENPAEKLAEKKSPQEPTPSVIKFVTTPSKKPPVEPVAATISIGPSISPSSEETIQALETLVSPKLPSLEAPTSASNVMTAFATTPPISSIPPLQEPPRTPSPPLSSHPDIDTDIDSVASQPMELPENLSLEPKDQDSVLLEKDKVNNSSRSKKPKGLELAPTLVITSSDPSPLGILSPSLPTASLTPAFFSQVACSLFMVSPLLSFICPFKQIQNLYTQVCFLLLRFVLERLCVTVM
# In short: as §1
# ETV2 = molecular target: T10, ETV2 (Homo sapiens, UniProt O00321 1-342); settings: protein: recombinant; tags: N-terminal GST; dsDNA, one strand shown
# T10 sequence: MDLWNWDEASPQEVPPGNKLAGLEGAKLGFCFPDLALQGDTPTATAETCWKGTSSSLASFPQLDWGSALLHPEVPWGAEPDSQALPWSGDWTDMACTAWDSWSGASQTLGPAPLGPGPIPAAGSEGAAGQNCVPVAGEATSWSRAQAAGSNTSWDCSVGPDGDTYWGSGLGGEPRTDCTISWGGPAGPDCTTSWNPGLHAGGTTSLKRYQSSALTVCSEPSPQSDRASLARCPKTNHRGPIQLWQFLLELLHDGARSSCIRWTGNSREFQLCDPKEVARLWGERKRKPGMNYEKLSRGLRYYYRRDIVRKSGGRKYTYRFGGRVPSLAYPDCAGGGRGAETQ
# In short: as §1
# ELF3 = molecular target: T11, ELF3 (Homo sapiens, UniProt P78545 1-371); settings: protein: recombinant; tags: N-terminal GST; dsDNA, one strand shown
# T11 sequence: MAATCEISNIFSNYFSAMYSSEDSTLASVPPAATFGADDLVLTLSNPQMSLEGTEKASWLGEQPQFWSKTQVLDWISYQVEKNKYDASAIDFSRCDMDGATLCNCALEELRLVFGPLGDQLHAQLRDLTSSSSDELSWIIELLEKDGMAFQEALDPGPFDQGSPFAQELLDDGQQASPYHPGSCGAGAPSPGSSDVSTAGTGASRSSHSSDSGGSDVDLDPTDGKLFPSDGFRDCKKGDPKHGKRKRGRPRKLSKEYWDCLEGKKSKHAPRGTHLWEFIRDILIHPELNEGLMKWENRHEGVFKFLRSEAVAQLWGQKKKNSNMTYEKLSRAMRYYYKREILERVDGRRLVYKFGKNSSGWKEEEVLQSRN
# In short: as §1
# ETV1 = ETV1 (Homo sapiens, UniProt P50549 1-477); settings: protein: recombinant; tags: N-terminal GST; dsDNA, one strand shown
# In short: as §1
# Sequence of HSF1 (Q00613 whole entry): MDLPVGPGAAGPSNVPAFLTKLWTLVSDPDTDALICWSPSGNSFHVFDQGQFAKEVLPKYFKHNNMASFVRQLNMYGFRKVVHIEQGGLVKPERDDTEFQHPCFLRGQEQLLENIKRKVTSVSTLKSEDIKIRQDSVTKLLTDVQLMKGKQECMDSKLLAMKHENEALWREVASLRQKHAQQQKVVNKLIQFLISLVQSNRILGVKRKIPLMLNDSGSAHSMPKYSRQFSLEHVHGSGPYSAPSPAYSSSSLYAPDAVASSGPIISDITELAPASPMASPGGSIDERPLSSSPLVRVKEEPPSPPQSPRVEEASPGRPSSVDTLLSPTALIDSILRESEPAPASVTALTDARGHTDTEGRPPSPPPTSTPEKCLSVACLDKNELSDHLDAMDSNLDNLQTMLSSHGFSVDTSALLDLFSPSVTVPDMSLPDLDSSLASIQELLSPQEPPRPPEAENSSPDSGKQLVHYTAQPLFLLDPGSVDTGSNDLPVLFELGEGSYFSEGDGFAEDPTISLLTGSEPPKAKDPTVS
# Sequence of ELF4 (Q99607 whole entry): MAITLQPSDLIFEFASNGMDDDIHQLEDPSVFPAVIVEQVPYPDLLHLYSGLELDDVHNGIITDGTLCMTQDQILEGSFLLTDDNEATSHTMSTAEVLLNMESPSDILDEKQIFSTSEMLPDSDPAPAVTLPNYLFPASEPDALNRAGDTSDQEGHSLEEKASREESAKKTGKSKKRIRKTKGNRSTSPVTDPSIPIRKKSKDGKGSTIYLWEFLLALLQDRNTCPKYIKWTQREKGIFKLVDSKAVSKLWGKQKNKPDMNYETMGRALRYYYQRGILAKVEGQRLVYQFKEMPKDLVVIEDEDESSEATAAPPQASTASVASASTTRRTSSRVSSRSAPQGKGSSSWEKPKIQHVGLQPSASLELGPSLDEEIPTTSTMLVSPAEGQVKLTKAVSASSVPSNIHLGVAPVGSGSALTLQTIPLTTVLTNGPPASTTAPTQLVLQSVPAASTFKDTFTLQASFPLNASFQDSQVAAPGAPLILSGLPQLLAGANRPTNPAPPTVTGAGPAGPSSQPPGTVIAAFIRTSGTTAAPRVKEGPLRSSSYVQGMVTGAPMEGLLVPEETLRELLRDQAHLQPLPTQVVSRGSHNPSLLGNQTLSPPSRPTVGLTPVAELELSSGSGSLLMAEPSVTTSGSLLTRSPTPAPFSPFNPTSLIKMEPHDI
# Sequence of ELF1 (P32519 whole entry): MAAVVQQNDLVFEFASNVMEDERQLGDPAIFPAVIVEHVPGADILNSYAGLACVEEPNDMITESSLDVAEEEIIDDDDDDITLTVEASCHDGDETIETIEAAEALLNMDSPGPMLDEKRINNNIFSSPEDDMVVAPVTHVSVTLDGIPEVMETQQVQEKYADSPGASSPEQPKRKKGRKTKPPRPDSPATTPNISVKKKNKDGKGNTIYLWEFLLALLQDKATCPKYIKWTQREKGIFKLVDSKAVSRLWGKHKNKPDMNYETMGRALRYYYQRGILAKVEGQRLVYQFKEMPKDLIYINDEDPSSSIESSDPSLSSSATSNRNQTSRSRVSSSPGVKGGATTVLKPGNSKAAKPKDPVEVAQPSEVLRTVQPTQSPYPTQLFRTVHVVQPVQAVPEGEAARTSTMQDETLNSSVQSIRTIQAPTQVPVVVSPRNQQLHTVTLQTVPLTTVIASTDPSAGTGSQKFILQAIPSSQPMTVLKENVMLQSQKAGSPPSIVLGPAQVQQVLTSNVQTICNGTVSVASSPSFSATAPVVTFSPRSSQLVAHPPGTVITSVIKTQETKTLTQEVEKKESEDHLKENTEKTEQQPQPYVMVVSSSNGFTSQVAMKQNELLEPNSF
# Sequence of ETV1 (P50549 whole entry): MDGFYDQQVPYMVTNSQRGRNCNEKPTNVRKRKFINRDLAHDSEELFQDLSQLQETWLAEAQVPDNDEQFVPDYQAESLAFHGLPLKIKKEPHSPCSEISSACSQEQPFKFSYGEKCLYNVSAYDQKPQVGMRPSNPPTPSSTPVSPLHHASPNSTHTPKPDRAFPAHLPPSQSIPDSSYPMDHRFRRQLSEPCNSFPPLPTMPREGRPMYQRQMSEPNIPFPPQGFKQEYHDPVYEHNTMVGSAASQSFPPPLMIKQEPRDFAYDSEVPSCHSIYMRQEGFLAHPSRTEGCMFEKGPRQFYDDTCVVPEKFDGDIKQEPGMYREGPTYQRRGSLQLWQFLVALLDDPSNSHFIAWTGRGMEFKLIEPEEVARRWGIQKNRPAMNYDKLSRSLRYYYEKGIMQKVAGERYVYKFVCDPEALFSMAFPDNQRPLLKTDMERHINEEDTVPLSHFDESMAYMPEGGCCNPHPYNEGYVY
# Sequence of ETV5 (P41161 whole entry): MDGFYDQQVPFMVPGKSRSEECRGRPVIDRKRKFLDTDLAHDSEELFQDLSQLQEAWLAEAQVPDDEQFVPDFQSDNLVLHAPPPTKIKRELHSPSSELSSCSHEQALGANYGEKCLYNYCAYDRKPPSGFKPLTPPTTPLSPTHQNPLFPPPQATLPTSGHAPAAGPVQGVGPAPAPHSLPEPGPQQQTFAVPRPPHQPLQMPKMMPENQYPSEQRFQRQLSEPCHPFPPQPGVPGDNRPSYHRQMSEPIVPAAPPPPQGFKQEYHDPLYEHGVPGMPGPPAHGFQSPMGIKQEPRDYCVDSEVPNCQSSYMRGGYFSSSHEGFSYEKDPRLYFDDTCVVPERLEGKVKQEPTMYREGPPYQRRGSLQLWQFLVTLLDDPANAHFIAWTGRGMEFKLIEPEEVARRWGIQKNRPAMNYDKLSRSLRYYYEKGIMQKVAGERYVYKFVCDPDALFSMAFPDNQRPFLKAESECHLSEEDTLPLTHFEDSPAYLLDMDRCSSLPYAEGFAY
# Sequence of SPIB (Q01892 whole entry): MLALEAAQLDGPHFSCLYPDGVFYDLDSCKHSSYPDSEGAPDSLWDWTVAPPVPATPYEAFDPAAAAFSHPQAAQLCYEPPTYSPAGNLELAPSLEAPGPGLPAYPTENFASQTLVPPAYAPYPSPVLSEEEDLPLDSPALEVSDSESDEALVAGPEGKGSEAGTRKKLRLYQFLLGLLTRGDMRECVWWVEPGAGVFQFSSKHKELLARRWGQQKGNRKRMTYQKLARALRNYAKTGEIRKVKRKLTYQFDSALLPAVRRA
sequence,measurement,setting,value
ATGTGG,binding signal,FLI1,"1.08 fold enrichment (6-mer frequency, TF over GST control)"
same,binding signal,ELK1,"1.05 fold enrichment (6-mer frequency, TF over GST control)"
same,binding signal,GABPA,"1.11 fold enrichment (6-mer frequency, TF over GST control)"
same,binding signal,ERG,"1.21 fold enrichment (6-mer frequency, TF over GST control)"
same,binding signal,ELF1,"1.18 fold enrichment (6-mer frequency, TF over GST control)"
same,binding signal,EHF,"1.23 fold enrichment (6-mer frequency, TF over GST control)"
same,binding signal,SPI1,"1.02 fold enrichment (6-mer frequency, TF over GST control)"
same,binding signal,SPIB,"1.31 fold enrichment (6-mer frequency, TF over GST control)"
same,binding signal,ELK3,"1.1 fold enrichment (6-mer frequency, TF over GST control)"
same,binding signal,FEV,"1.2 fold enrichment (6-mer frequency, TF over GST control)"
same,binding signal,ETV5,"1.09 fold enrichment (6-mer frequency, TF over GST control)"
same,binding signal,HSF1,"1.04 fold enrichment (6-mer frequency, TF over GST control)"
same,binding signal,SPIC,"1.18 fold enrichment (6-mer frequency, TF over GST control)"
same,binding signal,ELF4,"1.15 fold enrichment (6-mer frequency, TF over GST control)"
same,binding signal,ELK4,"1.27 fold enrichment (6-mer frequency, TF over GST control)"
same,binding signal,ETV2,"1.28 fold enrichment (6-mer frequency, TF over GST control)"
same,binding signal,ELF3,"1.26 fold enrichment (6-mer frequency, TF over GST control)"
same,binding signal,ETV1,"1.12 fold enrichment (6-mer frequency, TF over GST control)"
